Laboratory results from PubChem BioAssay AID485317 (Broad Institute, 2010).
Hit rate of the full screen: of about 290,000 compounds, about 11,000 (3.8%) were called active. This is one part of a sample in which actives are shown more often than they occur.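 Rule for the calls: active = mean replicate inhibition above about 79%, with every replicate also reaching it (limit read from the data); inconclusive = only one of the two criteria met; inactive = mean below limit and not every replicate reaching it.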

The compounds below were run against FAD-linked sulfhydryl oxidase ALR (Homo sapiens) (UniProt P55789) (assay: inhibitors of human ALR sulfhydryl oxidase, primary screen, biochemical, H2O2 detection, HRP-luminol luminescence, single point (AID 485317)). Settings: purified ALR, DTT oxidation, hits give high values, concentration not given here.
Sequence of FAD-linked sulfhydryl oxidase ALR (Homo sapiens) (P55789 whole entry, looked up): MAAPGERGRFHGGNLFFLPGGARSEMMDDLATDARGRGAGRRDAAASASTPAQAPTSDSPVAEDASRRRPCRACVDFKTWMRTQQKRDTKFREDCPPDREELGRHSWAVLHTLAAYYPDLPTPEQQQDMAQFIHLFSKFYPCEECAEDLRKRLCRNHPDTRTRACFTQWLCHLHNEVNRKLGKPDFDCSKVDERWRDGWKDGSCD
`COc1cc(/C=N/NC(=O)Cc2ccccc2)cc(OC)c1OC` was tested, and the inhibition was -4.39% (inactive).
For `COc1cc(OC)cc(C(=O)NNC(=O)CNC(=O)c2ccc(Br)o2)c1`, the inhibition was 7.85% (inactive).
With `O=C(COC(=O)Cc1ccc([N+](=O)[O-])cc1)NC1CCCCCC1` the inhibition was 3.75% (inactive).
For `Cc1ccc(N2C(=O)N3[C@@H]4c5ccccc5OC[C@@H]4[C@@H](c4ccccc4)[C@@]3(C)C2=O)cc1`, the inhibition was 3% (inactive).
`CCc1sc(C(=O)N2CCN(CC(=O)Nc3cccc(F)c3)CC2)cc1C` was tested, and the inhibition was -6.06% (inactive).
For `Cc1ccc(Br)c(NS(=O)(=O)c2cccc(C(=O)N3CCNC(=O)C3)c2)c1`, the inhibition was -0.146% (inactive).
`CCC(c1nnc(SCC(=O)NNC(=O)c2ccccc2)n1Cc1ccccc1)N(C)C` (centres undefined) was tested, and the inhibition was -1.21% (inactive).
For `COC(=O)c1c(NC(=O)c2cccs2)sc2c1CCCC2`, the inhibition was -1.37% (inactive).
`COC(=O)c1[nH]c2ccc(Br)cc2c1NC(=O)Oc1ccccc1` was tested, and the inhibition was 97.3% (active).
For `O=C(COc1ccccc1)N1CCN=C1SCc1cccc(F)c1`, the inhibition was 15.7% (inactive).
For `CCc1noc(C)c1C(=O)Nc1nc(-c2ccccc2)cs1`, the inhibition was -1.08% (inactive).
In the case of `CCOc1ccc(NC(=O)CN(C)C(=O)CCSc2ccc(F)cc2)cc1OCC`, the inhibition is reported as -3.71% (inactive).
In the case of `COc1ccc(C(=O)NC(=S)NNC(=O)c2c(-c3ccccc3)noc2C)cc1`, the inhibition is reported as 99.2% (active).
`O=C(Nc1cccc(S(=O)(=O)NC2=NCCC2)c1)c1ccc(F)cc1F` was tested, and the inhibition was -7.53% (inactive).
With `CCOc1ccc(CC(=O)NCCS(=O)(=O)N2CCN(c3ccccc3)CC2)cc1` the inhibition was -1.48% (inactive).
In the case of `O=C(Nc1cccc(S(=O)(=O)N2CCOCC2)c1)C12CC3CC(CC(C3)C1)C2`, the inhibition is reported as -1.07% (inactive).
For `COc1ccccc1NC(=O)CSc1nnc(Cn2nnc(-c3ccccc3)n2)n1-c1ccccc1`, the inhibition was -1.41% (inactive).
`C(=N/Nc1cc(N2CCOCC2)nc(N2CCOCC2)n1)/c1ccccc1` was tested, and the inhibition was 34.6% (inactive).
For `COc1ccc(OC)c(/C=C/C(=O)c2ccc3c(c2)OCO3)c1`, the inhibition was 3.84% (inactive).
For `CCOc1cc(-c2cc(-c3ccc(OC)cc3)nc(N)c2C#N)ccc1O`, the inhibition was 41.9% (inactive).
`CCOc1cc(/C=C2\C(=N)N3N=C(C)SC3=NC2=O)ccc1OCCOc1ccccc1` was tested, and the inhibition was -3.65% (inactive).
In the case of `O=C(CNS(=O)(=O)c1ccc2c(c1)OCCCO2)N1CCN(c2ccc(F)cc2)CC1`, the inhibition is reported as 3.71% (inactive).
`Cc1noc(C)c1S(=O)(=O)N(C)C[C@H]1Oc2ccc(NC(=O)C3CC3)cc2C(=O)N([C@H](C)CO)C[C@@H]1C` was tested, and the inhibition was 2.82% (inactive).
In the case of `Cc1nc2ccc(C(=O)O)cc2[nH]1`, the inhibition is reported as -25.4% (inactive).
In the case of `S=c1[nH]nc(COc2ccccc2)n1-c1ccccc1`, the inhibition is reported as 31.7% (inactive).
For `Cc1ccc(-c2nc(CS(=O)(=O)CC(=O)NCc3ccc4c(c3)OCO4)c(C)o2)cc1`, the inhibition was -0.75% (inactive).
For `Cc1nn(CC(=O)Nc2nc3ccccc3s2)c(C)c1[N+](=O)[O-]`, the inhibition was -2.85% (inactive).
`CCCCCCNC(=O)CSc1nccn1Cc1ccccc1` was tested, and the inhibition was -0.072% (inactive).
For `Cc1ccc(Cc2nnc(SCC(=O)Nc3ccc(C)cc3C)[nH]c2=O)cc1`, the inhibition was -13.1% (inactive).
With `Cc1cc(C)c(C)c(S(=O)(=O)Nc2cccnc2)c1C` the inhibition was -4.67% (inactive).
`O=C(CCl)NNc1cccc(Cl)n1` was tested, and the inhibition was 98.1% (active).
With `CCc1noc(C)c1C(=O)NNC(=O)c1ccc(F)cc1` the inhibition was 0.314% (inactive).
In the case of `COc1ccc(C(=O)C(C)OC(=O)c2cccc(S(=O)(=O)Nc3c(C)n(C)n(-c4ccccc4)c3=O)c2)cc1` (centres undefined), the inhibition is reported as -0.831% (inactive).
With `CC(NC(=O)C(C)(C)C)C(c1cccs1)N1CCN(Cc2ccccc2)CC1` (centres undefined) the inhibition was -4.94% (inactive).
`COc1ccc(C(=O)NC2CC(C)(C)Cc3c2cnn3-c2ccccc2)c(OC)c1` (centres undefined) was tested, and the inhibition was 0.864% (inactive).
In the case of `CCOc1cccc(/C=N/N2C(=O)CSC2=S)c1O`, the inhibition is reported as 92.9% (active).
In the case of `O=C1N[C@@H](Cc2ccccc2)C(=O)N2[C@H]1C[C@]1(Br)c3ccccc3N(S(=O)(=O)c3ccccc3)[C@H]21`, the inhibition is reported as -12.1% (inactive).
`CCCCNC(=O)CCn1c(=S)[nH]c2cc3c(cc2c1=O)OCO3` was tested, and the inhibition was 5.42% (inactive).
`CN(CC(=O)Nc1ccc(Cl)c(C(F)(F)F)c1)C(=O)CCC(=O)c1ccccc1` was tested, and the inhibition was -3.88% (inactive).
In the case of `COC(=O)/C=C\C(=O)Nc1cccc([N+](=O)[O-])c1`, the inhibition is reported as 97.8% (active).
With `CC(Sc1nncn1C)C(=O)NCCC1=CCCCC1` (centres undefined) the inhibition was -2.34% (inactive).
With `CSCC[C@H](NC(=O)N1CCn2c1nc1ccccc12)C(=O)NC1CCCCC1` the inhibition was 98.2% (active).
`CCOc1ccccc1NC(=O)Cc1cccs1` was tested, and the inhibition was -14.8% (inactive).
With `CC(C)NC(=O)c1ccc(Sc2ccccc2)c([N+](=O)[O-])c1` the inhibition was 5.17% (inactive).
`Cc1cc(NC(=O)COc2ccc(Cl)cc2Cl)n(CCC#N)n1` was tested, and the inhibition was -11.3% (inactive).
For `COc1ccc(/C=N/NC(=O)c2ccc(Cl)cc2)cc1COC(C)=O`, the inhibition was 5.91% (inactive).
`CCN(CCNC(=O)C1=C(C)C(=O)OC12CCC(C)CC2)c1ccccc1` (centres undefined) was tested, and the inhibition was 98.4% (active).
`Cc1ccc(-c2nn(-c3ccc(F)cc3)cc2C(=O)NCC(c2cccs2)N2CCOCC2)cc1` (centres undefined) was tested, and the inhibition was -3.7% (inactive).
For `COc1ccccc1-c1nnc(-c2ccc(F)cc2)o1`, the inhibition was 2.91% (inactive).
With `CCc1ccc(NC(=O)CSc2nc3ccccc3c(=O)n2CCN2CCOCC2)cc1` the inhibition was 98.6% (active).
With `CCNC(=S)N1CCN(S(=O)(=O)c2ccc(Cl)s2)CC1` the inhibition was -2.01% (inactive).
With `CC(=O)c1sc(NC(=O)CCN2C(=O)C3CC=CCC3C2=O)nc1-c1ccccc1` (centres undefined) the inhibition was 1.73% (inactive).
In the case of `COc1ccc(NC(=O)/C(Cl)=C(/Cl)S(=O)Cc2ccc(C)cc2)cn1` (centres undefined), the inhibition is reported as 99.1% (active).
For `CN1c2ccc([N+](=O)[O-])cc2C(C)(C)C12C=Cc1cc(C(=O)O)ccc1O2` (centres undefined), the inhibition was 97.9% (active).
With `O=c1cc(CCl)nc2scc(-c3ccccc3)n12` the inhibition was 60.8% (inactive).
In the case of `CC(C)CCNc1nc(N2CCCC2)c2c(c1C#N)CCN(C)C2`, the inhibition is reported as 89.2% (active).
In the case of `CCc1ccc(NC2Nc3cc(C)nn3S2)cc1` (centres undefined), the inhibition is reported as 97.5% (active).
In the case of `O=C(CN1C(=O)NC2(CCOc3ccccc32)C1=O)Nc1cccc([N+](=O)[O-])c1` (centres undefined), the inhibition is reported as 13.9% (inactive).
In the case of `Cc1[nH]n(C(N)=S)c(=O)c1N=Nc1ccc(Cl)cc1Cl`, the inhibition is reported as 96.2% (active).
In the case of `O=C(COC(=O)c1c2c(nc3ccccc13)/C(=C\c1cccs1)CCC2)Nc1ccccc1Cl`, the inhibition is reported as -2.03% (inactive).
`COc1ccccc1OCCNC(=O)C(CCSC)NC(=O)COc1ccccc1` (centres undefined) was tested, and the inhibition was 0.393% (inactive).
For `CCOc1cc(/C=N/NC(=O)CN2CCCCC2)ccc1O`, the inhibition was 98.9% (active).
For `c1ccc(-c2nnc(SCc3nc4ccccc4[nH]3)o2)cc1`, the inhibition was -5.4% (inactive).
`CCC(CC)c1nnc(NC(=O)C2=COCCO2)s1` was tested, and the inhibition was 2.79% (inactive).
For `CCCCNC(=O)C(=O)c1ccccc1NC(C)=O`, the inhibition was -1.84% (inactive).
With `CCOC(=O)Cc1csc(NC(=O)COc2ccc3c(C)cc(=O)oc3c2)n1` the inhibition was -3.23% (inactive).
In the case of `CCOC(=O)C1CCN(C(=O)c2cccc(S(=O)(=O)N(CC)c3ccccc3)c2)CC1`, the inhibition is reported as -13.6% (inactive).
For `Oc1cc(O)c2c(c1)OC(c1ccc(O)c(O)c1)C(O)C2` (centres undefined), the inhibition was 98.2% (active).
`CC(OC(=O)/C=C/c1ccccc1)C(=O)Nc1ccc(C(N)=O)cc1` (centres undefined) was tested, and the inhibition was -4.35% (inactive).
In the case of `COc1ccc(C(=O)COC(=O)C(O)c2ccccc2)c(OC)c1` (centres undefined), the inhibition is reported as -0.55% (inactive).
For `Cc1ccc(N2C(=O)C3CC3C2=O)cc1` (centres undefined), the inhibition was -2.01% (inactive).
`CC(C)c1ccc(NC(=O)NC2CCCCC2)cc1` was tested, and the inhibition was -0.723% (inactive).
For `COc1cccc(CNC(=O)COC(=O)CN2C(=O)NC3(CCCCC3C)C2=O)c1` (centres undefined), the inhibition was 2.16% (inactive).
With `Cc1ccc(CSCC(=O)N(C)CC(=O)Nc2cccc(F)c2)cc1` the inhibition was -16.3% (inactive).
`O=C1Nc2ccccc2/C1=C/c1ccnc2ccccc12` was tested, and the inhibition was -5.03% (inactive).
For `COC(=O)c1ccc(C)c(NC(=O)Cn2c(C)csc2=O)c1`, the inhibition was -1.89% (inactive).
In the case of `Cc1ccc(CC2C(=O)N(c3ccc(F)cc3)C(=O)C2C)cc1` (centres undefined), the inhibition is reported as 1.22% (inactive).
In the case of `O=C(Nc1ccc2c(c1)OCCO2)C1CCCN(c2ncccn2)C1` (centres undefined), the inhibition is reported as -3.09% (inactive).
`O=C(O)c1ccccc1CSc1nc2ccccc2s1` was tested, and the inhibition was 98.5% (active).
For `CCCCN(C(=O)CSCC(=O)Nc1ccc(OC)cc1)c1c(N)n(CCC)c(=O)[nH]c1=O`, the inhibition was 2.82% (inactive).
`CCOc1ccc(-n2c(SCC(=O)Nc3cc(C(=O)O)ccc3Cl)nc3ccccc3c2=O)cc1` was tested, and the inhibition was -3.41% (inactive).
In the case of `CN(C)/C=C1\C=C(c2ccccc2)OC1=O`, the inhibition is reported as -9.29% (inactive).
For `COc1cc(/C=N/NC(=S)Nc2cccnc2)cc(OC)c1O`, the inhibition was 95% (active).
In the case of `O=c1oc2ccc(C#CC3(O)CCCCC3)cc2cc1-n1cc(-c2ccsc2)nn1`, the inhibition is reported as -6.77% (inactive).
In the case of `CC(=O)c1ccc(N2CCN(C(=O)CCc3ccccc3)CC2)cc1`, the inhibition is reported as 16.1% (inactive).
For `O=C(CSc1ncn[nH]1)Nc1ccc(Br)cc1Br`, the inhibition was -5.94% (inactive).
`CCN(CC)CCn1c2c(c(SCC(=O)Nc3nc4ccccc4s3)nc1=O)CCCC2` was tested, and the inhibition was 98.7% (active).
`S=C(NN=C1CCN(Cc2ccccc2)CC1)NC1CCCCC1` was tested, and the inhibition was 94.2% (active).
For `CC(=O)NCc1ccc(-c2csc(NC(=O)CCCc3nc4ccccc4c(=O)[nH]3)n2)cc1`, the inhibition was -5.1% (inactive).
